Source: PubChem BioAssay
ALDH1A1 block = inhibitors of human aldehyde dehydrogenase 1A1. P00352. Purified ALDH1A1, NADH fluorescence, propionaldehyde substrate. Potency, µM (titrated, usually from 75.3 µM), inactives show top-dose activity, negative = inhibition, actives largely listed as inhibitors. actives 7.3% (n = 220,000). AID 1030; active = well fitted inhibition curve with a large enough effect, not every such curve was filed as active; inconclusive = small, poorly fitted or top-dose-only effect, or another doubt; inactive = no such curve, though single readings can be large or run the other way;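 also: plate controls were no enzyme wells and a reference inhibitor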
HTT aggregate = reduces HttQ103-GFP aggregates in PC12 cells. PC12 HttQ103-GFP aggregates, Acumen cytometry, 40 h. actives 1.1% (n = 220,000). Potency, µM (top dose mostly 46.1 µM), for inactives: at the highest dose activity change, negative = inhibition, most hits filed as inhibitors; also: % is scaled to controls: 0 for no effect and ±100 for the full control effect; nearly all actives have a fitted effect of over 60% in size
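Multiplexed with ATP-based cell death, this channel scores GFP aggregates in PC12 cells expressing inducible HTTex1-Q103-GFP. Induction used 100 nM tebufenozide; compounds were tested in concentration series.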
Lamin A splicing = modulators of lamin A splicing. HeLa LMNA splicing GFP/RFP minigene ratio, 48 h. Potency, µM (highest dose often 46.1 µM), for the others: top-dose ratio change, negative = inhibition, most hits filed as inhibitors. actives 0.01% (n = 200,000). AID 1487; active = well fitted inhibition curve with a large enough effect in the signal ratio, with a control signal flat, not every such curve was filed as active; inconclusive = small, poorly fitted or top-dose-only effect, or effect the other way, or a change in a side signal; the % refers to the signal ratio; also: % is scaled to controls: 0 for no effect and ±100 for the full control effect
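S3 HeLa cells stably expressing lamin A-EGFP splicing minigene plus DsRed2, 600 cells/well, 48 h compound exposure at 37C. Laser-scanning cytometry; analysed as GFP (500-530 nm)/RFP (575-640 nm) total intensity ratio; 0.5% DMSO vehicle.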
HTT ATP protect = protects HTT-Q103 PC12 cells, measured by ATP; PC12 HTT-Q103 induced, cytoprotection, ATP luminescence, 40 h; Potency, µM (top dose mostly 56.4 µM), inactives show cytoprotection (ATP increase), most hits filed as activators; actives 0.14% (n = 230,000); AID 1471; also: % of control where 0% means no effect; nearly all actives have a fitted effect of over 45% in size
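PC12 cells stably carrying ecdysone-inducible Htt exon 1 (Q103)–GFP were induced with 100 nM tebufenozide (final) alongside library compounds in a dose series. Cytoprotection was scored as retained ATP by ATPlite luminescence.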
HPGD inh = inhibitors of human 15-hydroxyprostaglandin dehydrogenase (HPGD); P15428; purified HPGD, NADH fluorescence kinetic, PGE2 substrate; Potency, µM, for inactives: top-dose activity change, negative = inhibition, most hits filed as inhibitors; actives 4.3% (n = 150,000); AID 894; active = well fitted inhibition curve with a large enough effect, not every such curve was filed as active; inconclusive = small, poorly fitted or top-dose-only effect, or another doubt; inactive = no such curve, though single readings can be large or run the other way; also: % is scaled to controls: 0 for no effect and ±100 for the full control effect
Target sequence (P15428 whole entry, looked up): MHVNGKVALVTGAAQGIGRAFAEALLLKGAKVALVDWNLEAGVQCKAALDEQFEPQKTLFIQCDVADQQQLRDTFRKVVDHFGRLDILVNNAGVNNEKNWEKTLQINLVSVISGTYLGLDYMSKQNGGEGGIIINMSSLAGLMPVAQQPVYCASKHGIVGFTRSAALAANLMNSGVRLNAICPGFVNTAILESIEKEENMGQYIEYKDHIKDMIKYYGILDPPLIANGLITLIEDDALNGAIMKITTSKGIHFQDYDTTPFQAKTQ
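20 nM HPGD preincubated 15 min at room temperature with compound in 50 mM Tris-HCl pH 8, 0.01% Tween 20. Started with 1 mM NAD+ and 30 uM prostaglandin E2; NADH fluorescence (360/450 nm) read 5 times over 30-s intervals, last minus first.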
The depositor's hits bear a star; ? = inconclusive; . = not tested or not shown; ! = not confirmed by another sample; [ ] = remark or other dose. Most compounds without a hit are left out; they make up all but 8.8% or so of the library. Unless noted, calls follow the shape of the dose curve; as a rule, active = well fitted curve in the direction sought with a large enough effect; inconclusive = small, poorly fitted or top-dose-only effect, or another doubt; inactive = no such curve, though single readings can be large; an effect the other way counts as inactive or inconclusive. Potency is read from the fitted curve at half-maximal effect.

SMILES | ALDH1A1 block | HTT aggregate | Lamin A splicing | HTT ATP protect | HPGD inh
O=C1NC(=O)C2(Cc3ccccc3N3CCCC32)C(=O)N1c1cccc(Cl)c1 (configuration not stated) | ? | -3% | 0% | -2% | -7%
CCN(CCCl)Cc1ccccc1Br | -5% | . | ? | -1%[1.9 µM] | 5%
N[C@H](CCl)C(=O)O | . | . | . | -2%[1.9 µM] | .
N#CC(c1ccc(Cl)cc1)N1CCOCC1 (configuration not stated) | 22% | 0% | . | -8% | .
[O-]/[N+](=C/c1cccnc1)c1ccc(Br)cc1 | 1.8µM* | -6% | -6% | -11%[10 µM] | -18%
C=CCc1c(C)[nH]c(=S)c(C#N)c1C | 4.5µM* | 15% | 8% | -19% | 4µM*
Cc1cc[c]([Sb]2[O][C@H]([C@H](O)[C@H](O)C(=O)O)[C@@H](CO)[O]2)cc1 | . | . | . | 2%[10 µM] | .
Cc1csc(NC(=O)C2CCCN(S(=O)(=O)c3ccc4c(c3)oc(=O)n4C)C2)n1 (configuration not stated) | -15% | 6% | ? | -1% | 8.9µM*
Nc1ccccc1C(=O)O | ? | -4% | 20% | -41% | -20%
CCCCC(=O)N/N=C/c1c(O)n(C2CC2)c(=S)[nH]c1=O | -11% | -4% | -12% | . | -5%
CN1CCc2nc3sc(C#N)c(N)c3c(-c3cccs3)c2C1 | -3% | -4% | 0% | 13µM* | -8%
COc1cc(CC2(CCc3ccncc3)C(=O)NC(=O)NC2=O)cc(OC)c1OC | -1% | 7%[9.22 µM] | 3%[46 µM] | 1%[10 µM] | .
C[C@@H]1[C@@H](C)N1C[C@H](O)Cn1ccnc1[N+](=O)[O-] (some centres not stated) | 11%[13.5 µM] | . | . | -5%[10 µM] | -13%
CC1=C2C3OC(=O)[C@H](C)[C@H]3CC[C@@]2(C)C=CC1=O (some centres not stated) | 5% | . | . | -6%[1.9 µM] | 2%
CO[C@H]1[C@H](O)[C@H](O[C@@H]2[C@H](Oc3cccc4c(O)c5c(=O)oc6ccc(C)c7c(=O)oc(c34)c5c67)O[C@@H](C)[C@H](O)[C@H]2O)O[C@@H](C)[C@@H]1O | -12%[13.5 µM] | . | . | -8%[10 µM] | -2%
COc1ccccc1OCC#CCN1CCCCCC1 | 28µM* | ? | . | 5.6µM* | .
CN(C)C1C(=O)C(C(N)=O)=C(O)[C@@]2(O)C(=O)C3=C(O)c4c(O)cccc4[C@@](C)(O)C3[C@H](O)C12 (some centres not stated) | 7.1µM* | . | . | -15%[1.9 µM] | ?
O=C1NC(=O)C(=Cc2csc3ccccc23)C(=O)N1 | 10µM* | 8%[9.22 µM] | . | 21%[10 µM] | .
CCOC(=O)c1ncn2c1CN(C)C(=O)c1cc(N=[N+]=[N-])ccc1-2 | ? | . | . | -1% | -11%
COCc1cc(C)c(C#N)c(=S)[nH]1 | ? | 1% | -1% | -14% | ?
C/C(=N\NC(N)=S)C12CC3CC(CC(C3)C1)C2 | ? | -9% | ? | 3.2µM* | -3%
CCN1CCN(P2(=O)C=C(c3ccccc3)OC(c3ccccc3)=C2)CC1 | 14µM* | 11% | 6% | -15% | -7%
CCCC[N+]12CCC(CC1)C(C(=O)c1cccs1)C2 (configuration not stated) | 5% | 5% | 8% | -10% | -7%
O=C(O)Cn1cc(/C=C2\C(=O)NC(=O)N(Cc3ccco3)C2=O)c2ccccc21 | 8.9µM* | -12% | 27%[46 µM] | -3%[10 µM] | .
Cc1cc(C=C2C(=O)N(C)C(=S)N(C)C2=O)c(C)n1-c1cccnc1 | 11µM* | 33% | 7% | 9%[10 µM] | 10µM*
CN(C)C(Cc1ccccc1)C(=O)c1ccc(-c2ccccc2)cc1 (configuration not stated) | ? | -17% | -14% | 13% | -27%
CC1CC(C)C(=O)[C@H](C(O)CC2CC(=O)NC(=O)C2)C1 (some centres not stated) | 4% | . | . | . | -2%
Cc1ccccc1-n1c(O)c(C=Nc2ccc(N(C)C)cc2)c(=O)[nH]c1=O | -13% | ? | ? | -8% | -5%
